Growth inhibition data for 10 compounds are collected here from PubChem BioAssay (NCI).

Experiment [1] in a line: NCI Yeast Anticancer Drug Screen. Data for the rad50 strain (AID 155).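 Note: 0% = growth of vehicle-only cultures of the same strain.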 As to conditions: S. cerevisiae rad50 strain growth inhibition, active compounds read high. Put shortly: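 DNA repair mutant yeast, compound exposure, growth read-out; inhibition is taken relative to vehicle.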
A short description of experiment [2]: NCI Yeast Anticancer Drug Screen. Data for the mec2-1 strain (AID 157). As to conditions: S. cerevisiae mec2-1 strain, active compounds read high. The procedure, abridged: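 Strain: mec2-1 (DNA repair/cell cycle alteration). Compound exposure, then growth measured; inhibition expressed relative to vehicle.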
Experiment [3] in a line: NCI Yeast Anticancer Drug Screen. Data for the sgs1 mgt1 strain (AID 161).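 Note: 0% = growth of cultures given vehicle only.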 As to conditions: S. cerevisiae sgs1 mgt1 strain, active compounds read high. Put shortly: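 Genetically altered yeast, compound exposure, growth inhibition relative to vehicle.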
Experiment [4] can be described thus: NCI Yeast Anticancer Drug Screen. Data for the cln2 rad14 strain (AID 165).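 Note: 0% = growth equal to vehicle treated cultures.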 Particulars: S. cerevisiae cln2 rad14 strain, active compounds read high. The procedure, abridged:
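Compounds are applied to the cln2 rad14 yeast strain, and growth is then compared with that of vehicle-treated cultures to give inhibition.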

Experiment [5] is described as follows: NCI Yeast Anticancer Drug Screen. Data for the bub3 strain (AID 167). Particulars: S. cerevisiae bub3 mutant strain, active compounds read high. Put shortly: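 In this screen, a yeast mutant lacking normal mitotic checkpoint function is challenged with compound. Relative growth versus vehicle gives the inhibition value.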
The nature of experiment [6]: NCI Yeast Anticancer Drug Screen. Data for the mlh1 rad18 strain (AID 175). As to conditions: S. cerevisiae mlh1 rad18 strain growth inhibition, active compounds read high. Put shortly:
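Read-out is yeast growth inhibition, calculated against vehicle-only controls. The compound was applied to a strain engineered with DNA damage repair alterations.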

Where [7] appears, read: at 5.0 µM (retest, dose inferred, filed as 0.5).
[8] abbreviates: at 50.0 µM (retest, dose inferred, filed as 5.0).

This is part of a sample that, as a whole, favours compounds with a hit. Of some 79,000 tested, about 15% had one in any assay. Values without a mark were called inactive. The source made the active and inactive calls. Cut-off read from the data, not from the text of the source: active = growth inhibition above about 70%; inactive = the rest.

In the case of `Cc1c(N)nc(C2CC(=O)N2CC(N)C(N)=O)nc1C(=O)NC(C(=O)NC(C)C(O)C(C)C(=O)NC(C(=O)NCCc1nc(-c2nc(C(=O)NCCNCC(C)O)cs2)cs1)C(C)O)C(OC1OC(CO)C(O)C(O)C1OC1OC(CO)C(O)C(OC(N)=O)C1O)c1cnc[nH]1` (stereo not given), the growth inhibition was 94% (active) in experiment [1] (setting [7]); 97% (active) in experiment [1] (setting [8]); 92.7% (active) in experiment [1] (at 50.0 µM); 82% (active) in experiment [2] (setting [7]); 99% (active) in experiment [2] (setting [8]); 93.3% (active) in experiment [2] (at 50.0 µM). Further, the growth inhibition was 87% (active) in experiment [3] (setting [7]); 98% (active) in experiment [3] (setting [8]); 93.3% (active) in experiment [3] (at 50.0 µM); 61% in experiment [4] (setting [7]); 92% (active) in experiment [4] (setting [8]); 90.6% (active) in experiment [4] (at 50.0 µM). Also, the growth inhibition in experiment [5] (setting [7]) is 77% (active); in experiment [5] (setting [8]), 96% (active); in experiment [5] (at 50.0 µM), 93.8% (active); in experiment [6] (setting [7]) it was 97% (active); in experiment [6] (setting [8]) it was 98% (active); in experiment [6] (at 50.0 µM), 92.5% (active).
As to `Nc1nccc2c1ncn2C1C=C(CO)C(O)C1O` (stereo not given), the growth inhibition in experiment [1] (setting [7]) was 15%; in experiment [1] (setting [8]), 67%; in experiment [1] (at 50.0 µM), 38.5%; in experiment [2] (setting [7]), 3%; in experiment [2] (setting [8]) it was 90% (active); in experiment [2] (at 50.0 µM), 45.4%. Further, the growth inhibition in experiment [3] (setting [7]) was 6%; in experiment [3] (setting [8]), 80% (active); in experiment [3] (at 50.0 µM) it was 54.5%; in experiment [4] (setting [7]) it was 0%; in experiment [4] (setting [8]), 26%; in experiment [4] (at 50.0 µM) it was 57.5%. The growth inhibition in experiment [5] (setting [7]) is 21%; in experiment [5] (setting [8]), 94% (active); in experiment [5] (at 50.0 µM), 57.1%; in experiment [6] (setting [7]), 18%; in experiment [6] (setting [8]) it was 89% (active); in experiment [6] (at 50.0 µM) it was -8.5%.
Consider `C=C(C)[P+](C)(c1ccccc1)c1ccccc1`, for which the growth inhibition was -12% in experiment [1] (setting [7]); 25% in experiment [1] (setting [8]); 72.7% (active) in experiment [1] (at 50.0 µM); -12% in experiment [2] (setting [7]); 6% in experiment [2] (setting [8]); 0.95% in experiment [2] (at 50.0 µM). In addition, the growth inhibition is -8% in experiment [3] (setting [7]); 22% in experiment [3] (setting [8]); 28.9% in experiment [3] (at 50.0 µM); 1% in experiment [4] (setting [7]); -2% in experiment [4] (setting [8]); 4.4% in experiment [4] (at 50.0 µM). Also, the growth inhibition was -18% in experiment [5] (setting [7]); 6% in experiment [5] (setting [8]); -9.3% in experiment [5] (at 50.0 µM); -4% in experiment [6] (setting [7]); 4% in experiment [6] (setting [8]); 29.3% in experiment [6] (at 50.0 µM).
Consider `Cc1[nH]nc(C(=O)OC(C)C)c1N=NN(C)C`, for which the growth inhibition in experiment [1] (setting [7]) is -65%; in experiment [1] (setting [8]), 94% (active); in experiment [1] (at 50.0 µM) it was 98.2% (active); in experiment [2] (setting [7]), -43%; in experiment [2] (setting [8]) it was 98% (active); in experiment [2] (at 50.0 µM) it was 98.7% (active). Moreover, the growth inhibition in experiment [3] (setting [7]) is -46%; in experiment [3] (setting [8]), 96% (active); in experiment [3] (at 50.0 µM), 96.2% (active); in experiment [4] (setting [7]) it was -69%; in experiment [4] (setting [8]), 97% (active); in experiment [4] (at 50.0 µM), 97.3% (active). Also, the growth inhibition in experiment [5] (setting [7]) was -64%; in experiment [5] (setting [8]), 95% (active); in experiment [5] (at 50.0 µM), 98.3% (active); in experiment [6] (setting [7]), -115%; in experiment [6] (setting [8]) it was 95% (active); in experiment [6] (at 50.0 µM), 98.7% (active).
For the compound `O=C(O)C(Cc1ccccc1)N=Cc1ccc(O)cc1` (stereo not given), the growth inhibition in experiment [1] (setting [7]) is 70% (active); in experiment [1] (setting [8]), 97% (active); in experiment [1] (at 50.0 µM) it was 11.1%; in experiment [2] (setting [7]), 58%; in experiment [2] (setting [8]), 99% (active); in experiment [2] (at 50.0 µM) it was 11.8%. Also, the growth inhibition is 79% (active) in experiment [3] (setting [7]); 98% (active) in experiment [3] (setting [8]); 6.8% in experiment [3] (at 50.0 µM); 33% in experiment [4] (setting [7]); 97% (active) in experiment [4] (setting [8]); 43.8% in experiment [4] (at 50.0 µM). Besides, the growth inhibition in experiment [5] (setting [7]) was 43%; in experiment [5] (setting [8]), 98% (active); in experiment [5] (at 50.0 µM), 20.2%; in experiment [6] (setting [7]), 68%; in experiment [6] (setting [8]), 98% (active); in experiment [6] (at 50.0 µM) it was -1.05%.
Take `CCOC(=O)N(c1ccccc1)N(CC)C(=O)/C(C)=N/Nc1ccc([N+](=O)[O-])cc1`: the growth inhibition in experiment [1] (setting [7]) is 6%; in experiment [1] (setting [8]), 93% (active); in experiment [1] (at 50.0 µM), 97.7% (active); in experiment [2] (setting [7]), 5%; in experiment [2] (setting [8]) it was 94% (active); in experiment [2] (at 50.0 µM), 95.8% (active). For the same compound, the growth inhibition is 9% in experiment [3] (setting [7]); 94% (active) in experiment [3] (setting [8]); 97.7% (active) in experiment [3] (at 50.0 µM); 10% in experiment [4] (setting [7]); 95% (active) in experiment [4] (setting [8]); 92.2% (active) in experiment [4] (at 50.0 µM). For the same compound, the growth inhibition in experiment [5] (setting [7]) was -10%; in experiment [5] (setting [8]) it was 92% (active); in experiment [5] (at 50.0 µM), 95.8% (active); in experiment [6] (setting [7]), -1%; in experiment [6] (setting [8]), 94% (active); in experiment [6] (at 50.0 µM) it was 97% (active).
Regarding `COc1ccc2ccc(OC)c(C=O)c2c1`, the growth inhibition in experiment [1] (setting [7]) was -158%; in experiment [1] (setting [8]), -119%; in experiment [1] (at 50.0 µM) it was 97.5% (active); in experiment [2] (setting [7]), -50%; in experiment [2] (setting [8]), -111%; in experiment [2] (at 50.0 µM), 10.2%. The growth inhibition was -65% in experiment [3] (setting [7]); -60% in experiment [3] (setting [8]); -1% in experiment [3] (at 50.0 µM); -63% in experiment [4] (setting [7]); -58% in experiment [4] (setting [8]); -28.2% in experiment [4] (at 50.0 µM). Besides, the growth inhibition is -67% in experiment [5] (setting [7]); -74% in experiment [5] (setting [8]); -25.6% in experiment [5] (at 50.0 µM); -144% in experiment [6] (setting [7]); -107% in experiment [6] (setting [8]); 63.5% in experiment [6] (at 50.0 µM).
For the compound `c1ccc2cc3nc4ccccc4nc3cc2c1`, the growth inhibition in experiment [1] (setting [7]) is 44%; in experiment [1] (setting [8]) it was 82% (active); in experiment [1] (at 50.0 µM) it was 87.9% (active); in experiment [2] (setting [7]), 21%; in experiment [2] (setting [8]), 38%; in experiment [2] (at 50.0 µM), 51.4%. Moreover, the growth inhibition in experiment [3] (setting [7]) was 13%; in experiment [3] (setting [8]), 22%; in experiment [3] (at 50.0 µM), 20.9%; in experiment [4] (setting [7]), 15%; in experiment [4] (setting [8]), 38%; in experiment [4] (at 50.0 µM), 70.1% (active). Also, the growth inhibition in experiment [5] (setting [7]) is 42%; in experiment [5] (setting [8]), 57%; in experiment [5] (at 50.0 µM) it was 68.3%; in experiment [6] (setting [7]) it was 25%; in experiment [6] (setting [8]) it was 58%; in experiment [6] (at 50.0 µM) it was 73% (active).
In the case of `O=C(O)c1cc2c(cc1CC(Cc1ccc3c(c1)CCCC3)C(=O)O)CCCC2` (stereo not given), the growth inhibition in experiment [1] (setting [7]) was 20%; in experiment [1] (setting [8]), 95% (active); in experiment [1] (at 50.0 µM), 86.3% (active); in experiment [2] (setting [7]), 16%; in experiment [2] (setting [8]) it was 98% (active); in experiment [2] (at 50.0 µM), 73.3% (active). For the same compound, the growth inhibition is 19% in experiment [3] (setting [7]); 98% (active) in experiment [3] (setting [8]); 70.2% (active) in experiment [3] (at 50.0 µM); 9% in experiment [4] (setting [7]); 96% (active) in experiment [4] (setting [8]); 74.4% (active) in experiment [4] (at 50.0 µM). For the same compound, the growth inhibition was 7% in experiment [5] (setting [7]); 98% (active) in experiment [5] (setting [8]); 76.2% (active) in experiment [5] (at 50.0 µM); 8% in experiment [6] (setting [7]); 96% (active) in experiment [6] (setting [8]); 82.5% (active) in experiment [6] (at 50.0 µM).
Regarding `COC1CCCCC1C(=O)C(C#N)C1CCCCC1C1CCCCC1` (stereo not given), the growth inhibition was 4% in experiment [1] (setting [7]); -2% in experiment [1] (setting [8]); 96% (active) in experiment [1] (at 50.0 µM); 3% in experiment [2] (setting [7]); -6% in experiment [2] (setting [8]); 95.5% (active) in experiment [2] (at 50.0 µM). Besides, the growth inhibition in experiment [3] (setting [7]) is 7%; in experiment [3] (setting [8]), 7%; in experiment [3] (at 50.0 µM) it was 97% (active); in experiment [4] (setting [7]), -5%; in experiment [4] (setting [8]), 0%; in experiment [4] (at 50.0 µM) it was 98.5% (active). Moreover, the growth inhibition in experiment [5] (setting [7]) was -3%; in experiment [5] (setting [8]) it was -3%; in experiment [5] (at 50.0 µM), 96.7% (active); in experiment [6] (setting [7]), 0%; in experiment [6] (setting [8]), 3%; in experiment [6] (at 50.0 µM), 98.3% (active).
